# PubChem BioAssay (NCI)
# Compounds without any hit were thinned out: in the full panel of roughly 79,000, 15% have a hit. A number with no mark means an inactive call. Calls of active or inactive are those of the source. Cut-off read from the data, not from the text of the source: active = growth inhibition above about 70%; inactive = the rest.
# Key:
# [1] = NCI Yeast Anticancer Drug Screen. Data for the rad52 strain (AID 147);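 note: 0% = growth of vehicle-treated control cultures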; conditions: S. cerevisiae rad52 mutant growth inhibition, stronger effect = higher value
# Method in brief: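 Inhibition of yeast growth, referenced to vehicle controls, was the measured output for a strain with defective DNA damage repair.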
# [2] = NCI Yeast Anticancer Drug Screen. Data for the wt1 strain (AID 149);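 note: 0% = growth of vehicle-treated wt1 cultures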; conditions: S. cerevisiae wt1 strain (SPY 50644) growth inhibition, stronger effect = higher value
# Method in brief: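 Growth inhibition read against vehicle controls after compound exposure of the wt1 yeast strain.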
# [3] = NCI Yeast Anticancer Drug Screen. Data for the rad50EPP+ strain (AID 151);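 note: 0% = growth of vehicle-treated control cultures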; conditions: S. cerevisiae rad50 mutant strain, stronger effect = higher value
# Method in brief: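 Genetically defined yeast (rad50EPP+, DNA damage repair alteration) is grown with compound, and inhibition of growth is expressed relative to vehicle-treated controls.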
# [4] = NCI Yeast Anticancer Drug Screen. Data for the mgt1 strain (AID 153); conditions: S. cerevisiae mgt1 mutant growth inhibition, stronger effect = higher value
# Method in brief: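 In the mgt1 strain, test compounds were added and growth inhibition was determined relative to vehicle-treated controls.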
# [5] = NCI Yeast Anticancer Drug Screen. Data for the rad50 strain (AID 155);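 note: 0% = growth of vehicle-only cultures of the same strain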; conditions: S. cerevisiae rad50 strain growth inhibition, stronger effect = higher value
# Method in brief: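 Readout: growth inhibition relative to vehicle-treated cultures. Compound exposure was carried out in a genetically defined yeast strain deficient in DNA damage repair.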
# [6] = NCI Yeast Anticancer Drug Screen. Data for the mec2-1 strain (AID 157); conditions: S. cerevisiae mec2-1 strain, stronger effect = higher value
# Method in brief: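 Each compound was tested on mec2-1 yeast, a strain altered in DNA damage repair or cell cycle control. Growth inhibition is reported relative to vehicle.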
# [7] = NCI Yeast Anticancer Drug Screen. Data for the rad14 strain (AID 159);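 note: 0% = growth of vehicle-treated control cultures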; conditions: S. cerevisiae rad14 strain growth inhibition, stronger effect = higher value
# Method in brief: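 Growth inhibition vs vehicle controls; genetically altered yeast strain (DNA damage repair defect) treated with test compounds.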
# [8] = NCI Yeast Anticancer Drug Screen. Data for the sgs1 mgt1 strain (AID 161);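 note: 0% = growth of cultures given vehicle only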; conditions: S. cerevisiae sgs1 mgt1 strain, stronger effect = higher value
# Method in brief: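 Read-out: growth inhibition vs vehicle controls. Cells: mutant yeast strain deficient in DNA damage repair.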
# [9] = NCI Yeast Anticancer Drug Screen. Data for the CLN2oe strain (AID 163);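 note: 0% = growth of vehicle-only control cultures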; conditions: S. cerevisiae CLN2oe strain, stronger effect = higher value
# Method in brief: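 First, the altered yeast strain was treated with each compound; second, its growth was measured; finally, inhibition was derived by comparison with vehicle controls.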
# [10] = NCI Yeast Anticancer Drug Screen. Data for the cln2 rad14 strain (AID 165);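 note: 0% = growth equal to vehicle treated cultures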; conditions: S. cerevisiae cln2 rad14 strain, stronger effect = higher value
# Method in brief: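 Test compounds were added to cln2 rad14 yeast cultures; inhibition of growth was then determined by comparison with vehicle treatment.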
# [11] = NCI Yeast Anticancer Drug Screen. Data for the bub3 strain (AID 167); conditions: S. cerevisiae bub3 mutant strain, stronger effect = higher value
# Method in brief: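 Readout: yeast growth inhibition, expressed relative to vehicle-only wells. The test organism is a mutant strain from a panel with lesions in DNA repair or checkpoint genes.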
# [12] = NCI Yeast Anticancer Drug Screen. Data for the wt2 strain (AID 169);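 note: 0% = growth of vehicle-treated yeast cultures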; conditions: S. cerevisiae wt2 strain growth inhibition, stronger effect = higher value
# Method in brief: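 The panel's yeast strains carry defined changes in DNA repair or cell cycle genes. Each strain is grown with compound, and growth loss is scored relative to vehicle.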
# [13] = NCI Yeast Anticancer Drug Screen. Data for the mlh1 strain (AID 171);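 note: 0% = growth of vehicle-treated control cultures of the same strain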; conditions: S. cerevisiae mlh1 strain growth inhibition, stronger effect = higher value
# Method in brief: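 Inhibition values reflect reduced yeast growth in the presence of compound, referenced to vehicle controls, using a strain chosen for its alteration in DNA repair or cell cycle control.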
# [14] = NCI Yeast Anticancer Drug Screen. Data for the sgs1 strain (AID 173);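 note: 0% = growth of vehicle-only control cultures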; conditions: S. cerevisiae sgs1 mutant, stronger effect = higher value
# Method in brief: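 Vehicle-treated cultures served as reference for growth inhibition of a yeast strain altered in DNA damage repair or cell cycle control after compound exposure.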
# [15] = NCI Yeast Anticancer Drug Screen. Data for the mlh1 rad18 strain (AID 175); conditions: S. cerevisiae mlh1 rad18 strain growth inhibition, stronger effect = higher value
# Method in brief: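 Inhibition values reflect reduced growth of mutant yeast versus vehicle-treated controls following compound exposure; the mutations affect DNA damage repair.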
# [16] = NCI Yeast Anticancer Drug Screen. Data for the rad18 strain (AID 177); conditions: S. cerevisiae rad18 mutant growth inhibition, stronger effect = higher value
# Method in brief: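 Steps: expose repair-mutant yeast to compound; measure growth; express as inhibition relative to vehicle control.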
# [17] = at 5.0 µM (retest, dose inferred, filed as 0.5)
# [18] = at 50.0 µM (retest, dose inferred, filed as 5.0)
smiles,measurement,setting,value
Cc1cccc(NC(=O)CBr)c1,growth inhibition,[1]; at 1.2 µM,3%
same,growth inhibition,[1]; at 3.7 µM,41%
same,growth inhibition,[1]; at 11.0 µM,97% (active)
same,growth inhibition,[1]; at 33.0 µM,98% (active)
same,growth inhibition,[1]; at 100.0 µM,99% (active)
same,growth inhibition,[2]; at 1.2 µM,1%
same,growth inhibition,[2]; at 3.7 µM,24%
same,growth inhibition,[2]; at 11.0 µM,98% (active)
same,growth inhibition,[2]; at 33.0 µM,99% (active)
same,growth inhibition,[2]; at 100.0 µM,98% (active)
same,growth inhibition,[3]; at 1.2 µM,-10%
same,growth inhibition,[3]; at 3.7 µM,-3%
same,growth inhibition,[3]; at 11.0 µM,26%
same,growth inhibition,[3]; at 33.0 µM,96% (active)
same,growth inhibition,[3]; at 100.0 µM,99% (active)
same,growth inhibition,[4]; at 1.2 µM,-2%
same,growth inhibition,[4]; at 3.7 µM,22%
same,growth inhibition,[4]; at 11.0 µM,99% (active)
same,growth inhibition,[4]; at 33.0 µM,99% (active)
same,growth inhibition,[4]; at 100.0 µM,99% (active)
same,growth inhibition,[5]; at 1.2 µM,6%
same,growth inhibition,[5]; at 3.7 µM,73% (active)
same,growth inhibition,[5]; [17],21%
same,growth inhibition,[5]; at 11.0 µM,97% (active)
same,growth inhibition,[5]; at 33.0 µM,99% (active)
same,growth inhibition,[5]; [18],99% (active)
same,growth inhibition,[5]; at 50.0 µM,99.2% (active)
same,growth inhibition,[5]; at 100.0 µM,99% (active)
same,growth inhibition,[6]; at 1.2 µM,7%
same,growth inhibition,[6]; at 3.7 µM,44%
same,growth inhibition,[6]; [17],1%
same,growth inhibition,[6]; at 11.0 µM,98% (active)
same,growth inhibition,[6]; at 33.0 µM,99% (active)
same,growth inhibition,[6]; [18],99% (active)
same,growth inhibition,[6]; at 50.0 µM,99.7% (active)
same,growth inhibition,[6]; at 100.0 µM,99% (active)
same,growth inhibition,[7]; at 1.2 µM,-27%
same,growth inhibition,[7]; at 3.7 µM,57%
same,growth inhibition,[7]; at 11.0 µM,99% (active)
same,growth inhibition,[7]; at 33.0 µM,99% (active)
same,growth inhibition,[7]; at 100.0 µM,99% (active)
same,growth inhibition,[8]; [17],49%
same,growth inhibition,[8]; [18],99% (active)
same,growth inhibition,[8]; at 50.0 µM,99.2% (active)
same,growth inhibition,[9]; at 1.2 µM,2%
same,growth inhibition,[9]; at 3.7 µM,22%
same,growth inhibition,[9]; at 11.0 µM,96% (active)
same,growth inhibition,[9]; at 33.0 µM,98% (active)
same,growth inhibition,[9]; at 100.0 µM,98% (active)
same,growth inhibition,[10]; [17],34%
same,growth inhibition,[10]; [18],99% (active)
same,growth inhibition,[10]; at 50.0 µM,99.1% (active)
same,growth inhibition,[11]; at 1.2 µM,13%
same,growth inhibition,[11]; at 3.7 µM,58%
same,growth inhibition,[11]; [17],63%
same,growth inhibition,[11]; at 11.0 µM,97% (active)
same,growth inhibition,[11]; at 33.0 µM,98% (active)
same,growth inhibition,[11]; [18],98% (active)
same,growth inhibition,[11]; at 50.0 µM,99.6% (active)
same,growth inhibition,[11]; at 100.0 µM,99% (active)
same,growth inhibition,[12]; at 1.2 µM,1%
same,growth inhibition,[12]; at 3.7 µM,33%
same,growth inhibition,[12]; at 11.0 µM,98% (active)
same,growth inhibition,[12]; at 33.0 µM,99% (active)
same,growth inhibition,[12]; at 100.0 µM,99% (active)
same,growth inhibition,[13]; at 1.2 µM,-2%
same,growth inhibition,[13]; at 3.7 µM,46%
same,growth inhibition,[13]; at 11.0 µM,99% (active)
same,growth inhibition,[13]; at 33.0 µM,99% (active)
same,growth inhibition,[13]; at 100.0 µM,99% (active)
same,growth inhibition,[14]; at 1.2 µM,9%
same,growth inhibition,[14]; at 3.7 µM,55%
same,growth inhibition,[14]; at 11.0 µM,99% (active)
same,growth inhibition,[14]; at 33.0 µM,99% (active)
same,growth inhibition,[14]; at 100.0 µM,99% (active)
same,growth inhibition,[15]; [17],45%
same,growth inhibition,[15]; [18],99% (active)
same,growth inhibition,[15]; at 50.0 µM,99.3% (active)
same,growth inhibition,[16]; at 1.2 µM,5%
same,growth inhibition,[16]; at 3.7 µM,39%
same,growth inhibition,[16]; at 11.0 µM,97% (active)
same,growth inhibition,[16]; at 33.0 µM,99% (active)
same,growth inhibition,[16]; at 100.0 µM,99% (active)
